Experimental findings from PubChem BioAssay AID602346 (Broad Institute, 2012) are described below.

Molecules are shown by their SMILES. Screen size: about 340,000 compounds; about 1,200 (0.35%) were called active. Only a selection was taken, and actives are over-represented in it overall. Unmarked numbers belong to inactive results. Cut-off read from the data, not from the text of the source: active = inhibition above about 50% (passing the limit was not always enough); inconclusive = no clear call, values can overlap the other calls; inactive = below about 31%.

A word on the inhibition: it is the relative decrease from the control value, in per cent.

This assay is described as follows: blockers of Vif multimerization in cells – imaging, HEK293T, single point, primary screen (AID 602346). The note with it: Vif self-association by quenched fluorescence, 24 h, at 7.49 µM, stronger effect = higher value.
Consider `CCc1nc2c(OCc3ccc(C(F)(F)F)cc3)cccn2c1N(C)C(=O)CC(C)C`, for which the inhibition is -5.03%.

Regarding `O=C(Nc1cccc(-n2cnnn2)c1)c1cccnc1`, the inhibition is 1.28%.

With `Cn1c(NC(=O)c2ccccc2)nc2ccccc21`, the inhibition was -0.44%.

On to `CCOc1ccc(CCN2C(=S)N([C@@H](CC(C)C)CN3CCC[C@@H]3CN3C(=S)NC[C@@H]3Cc3ccc(O)cc3)C[C@@H]2Cc2ccc(O)cc2)cc1`, for which the inhibition is 1.22%.

On to `COc1ccc(-c2nc3cc(C)ccn3c2NC2CCCCC2)cc1SC1CCCCC1`, for which the inhibition was -0.392%.

In the case of `COC(=O)c1ccc(NCc2cc(O)ccc2O)cc1`, the inhibition was 101% (active).

Consider `NCCCNC(=S)NCCCN(Cc1ccc(Cl)cc1)c1ccc(Br)cn1`, for which the inhibition was -10.7%.

On to `C[C@@H]1CN([C@H](C)CO)S(=O)(=O)c2ccc(C#C[C@@H](C)O)cc2O[C@@H]1CN(C)Cc1ccc(-c2ccccc2)cc1`, for which the inhibition is -0.002%.

As to `Cc1ccc(NC(=O)Cn2sc3ccccc3c2=O)cc1`, the inhibition was 4.93%.

As to `CC(C)OC(=O)c1ccc(NCc2cc(O)ccc2O)cc1Cl`, the inhibition is 55.2% (active).

Turning to `CCc1cc(-c2nnn(CCC3COCCO3)c2CC)ccc1-c1cn(Cc2ccc3ccccc3c2)nn1` (configuration not stated), the inhibition was -19.8%.

Regarding `COc1ccc(NC(=O)C2Cc3c(-c4ccc5c(c4)OCO5)ccnc3O2)cn1` (configuration not stated), the inhibition is -5.58%.

As for `COc1ccc(C2=NN(C(=O)c3cccnc3)C(c3ccccc3)C2)cc1` (configuration not stated), the inhibition was -3.05%.

Turning to `O=C(c1ccco1)N1CCN(CCOc2ccccc2)CC1`, the inhibition is 3.05%.

On to `FC(F)(F)c1nnc2ccc(N3CCN(c4ccccc4)CC3)nn12`, for which the inhibition was 19.6%.

Regarding `CCOc1ccccc1NC(=O)Cn1nnc(C(=O)NCc2cccs2)c1N`, the inhibition was 62.1% (active).

On to `Cn1c(N)cc(-c2ccc(F)cc2)c(C#N)c1=O`, for which the inhibition was -9.36%.

With `COc1ccc(C(CNC(=O)COc2ccc([N+](=O)[O-])cc2)N2CCCCC2)cc1` (configuration not stated), the inhibition is 3.74%.

Consider `NC(c1ccccc1)c1csc(NC(=O)Nc2cccc(C(F)(F)F)c2)n1` (configuration not stated), for which the inhibition is 4.85%.

Take `CC(Oc1cccc(NC(=O)c2cccs2)c1)C(=O)c1ccccc1` (configuration not stated): the inhibition is 12.5%.

Consider `O=C(c1ccc(CS(=O)Cc2ccccc2Cl)o1)N1CCN(c2ccccc2)CC1` (configuration not stated), for which the inhibition was 2.07%.

Take `Cc1cc2cc3n(c2nn1)N=C(Cl)CC3`: the inhibition was 29.1%.

On to `O=S(=O)(Nc1cccc(-n2cnnn2)c1)c1cnc(Cl)c(Cl)c1`, for which the inhibition is -0.268%.

With `CC(C)Oc1ccc(CN2CCC2(C)C(=O)NCc2ccc(C(F)(F)F)cc2)cc1` (configuration not stated), the inhibition was -4.01%.

For the compound `Cc1cccnc1C(NC(=O)C1CCN(Cc2ccc(Cl)c(Cl)c2)CC1)c1ccc(Cl)cc1` (configuration not stated), the inhibition was 11.5%.

As to `CCc1nc2c(OCCC3CCCCC3)cccn2c1N(C)C(=O)c1ccco1`, the inhibition is 3.23%.

`Cc1nc2c(OCc3cccc(Cl)c3)cccn2c1N(C)CC1CC1`: the inhibition is -11.2%.

On to `CC(C)(C)Oc1ncc(Br)c(OC(C)(C)C)n1`, for which the inhibition was 61.1% (active).

Turning to `COc1ccc(-c2ccc(C(=O)NCCN3CCOCC3)c3occc23)c(C)c1`, the inhibition was -8.68%.

Regarding `Cc1nc2c(OCC(=O)C(C)(C)C)cccn2c1N(C)Cc1cccs1`, the inhibition is -0.585%.

Consider `CNc1cncc(-c2ccc(NS(C)(=O)=O)cc2)n1`, for which the inhibition was 21.1%.

As for `Cc1ccccc1OS(=O)(=O)c1cccc([N+](=O)[O-])c1`, the inhibition was -0.237%.

As for `O=C(CCc1ccc(O)cc1)NN=Cc1cc(Br)ccc1O`, the inhibition is -6.15%.

As to `CN(C)C(=O)c1cccc(-c2cnc3sc(NCc4ccc5c(c4)OCO5)nn23)c1`, the inhibition is -12%.

Consider `CCN(CC)C(=O)C1=C(C)N(Cc2ccc(C(C)(C)C)cc2)C(=O)C(CC(=O)NCc2cccc3ccccc23)C1` (configuration not stated), for which the inhibition is -1.52%.

Take `NS(=O)(=O)c1ccc(-c2ccc(/C=C3\SC(=O)NC3=O)o2)cc1`: the inhibition was 55.8% (active).

For `CCOC(=O)c1ccc(Nc2cc3ccccc3c(=O)[nH]2)cc1`, the inhibition is 9.05%.

Take `CCOC(=O)C1=CCC(c2ccc(F)cc2)N(S(=O)(=O)c2ccc(C)cc2)C1` (configuration not stated): the inhibition was 24.4%.

In the case of `COc1ccc(C(c2nnnn2C2CCCC2)N2CCN(C/C=C/c3ccccc3)CC2)cc1` (configuration not stated), the inhibition was 16.8%.

`COc1ccc(C2C(C(C)=O)=C(O)C(=O)N2CCc2c[nH]c3ccccc23)cc1` (configuration not stated): the inhibition was -11.5%.

For `Cc1ccc(C(=O)Nc2nc3ccc(Cl)cc3s2)o1`, the inhibition was -31.1%.

Turning to `Cc1cccc(CNC(=O)c2sc(=O)n(Cc3ccccc3C)c2C)c1`, the inhibition was -3.32%.

`COc1ccc(C(=O)N[C@H](C(=O)NCc2ccccc2)C(C)C)cc1`: the inhibition was 4.63%.

As for `NC(c1csc(NC(=O)Nc2cccc(C(F)(F)F)c2)n1)C1CCCCC1` (configuration not stated), the inhibition was -1.56%.

For the compound `CCN(CC)S(=O)(=O)c1ccc2c3c(cccc13)C(=O)S2`, the inhibition was -0.161%.

Regarding `Nc1ncnc2c1ncn2[C@@H]1O[C@H](C(=O)NCC(F)(F)F)[C@@H](O)[C@H]1O`, the inhibition is 96.8% (active).

Take `COc1ccc(NC2CCCN(C(=O)c3ccccc3-c3ncc[nH]3)C2)cc1` (configuration not stated): the inhibition is 10.8%.

`CC(=O)Nc1ccc(NC(=O)COc2ccccc2C(=O)Nc2cccc(Cl)c2Cl)cc1`: the inhibition was 146% (active).

Consider `O=c1[nH]c(=O)n(Cc2ccco2)c2c1C(C(F)(F)F)(C(F)(F)F)N=C(c1ccco1)N2`, for which the inhibition was 51.3% (active).

For the compound `O=C(COC(=O)c1ccccc1)Nc1cccc(S(=O)(=O)N2CCOCC2)c1`, the inhibition is 6.23%.

Consider `O=C(O)c1ccc(N/N=C/c2cn(-c3ccccc3)nc2-c2cccs2)cc1`, for which the inhibition was -6.33%.

Regarding `COc1ccc(OC)c(C(=O)NC2CCCc3c2cnn3-c2cc(C)cc(C)c2)c1` (configuration not stated), the inhibition is -9.82%.

For the compound `Cc1ccc(CNC(=O)c2cccc3c2C(=O)c2ccc(N4CCC(C)CC4)cc2S3(=O)=O)cc1`, the inhibition was 111% (active).

As to `COc1ccc(-c2nn(-c3ccccc3)cc2C(=O)Nc2nccs2)cc1OC`, the inhibition was 52.9% (active).

With `CN(c1ccccc1)S(=O)(=O)c1cc(C(=O)Nc2nc3ccccc3[nH]2)ccc1Cl`, the inhibition was -13.9%.

As to `COc1ccc(CC(NC(C)=O)C(=O)NC2CCN(C(=O)C3CC3)CC2)cc1OC` (configuration not stated), the inhibition was -0.652%.

As for `O=C(COC(=O)/C=C/c1ccc(Br)o1)Nc1cccc(S(=O)(=O)N2CCOCC2)c1`, the inhibition was 72.1% (active).
